Measurements taken from the supplement of paper PMC8975748.
Structures can show the parent of a compound that is named as a salt. ± gives the standard deviation of the averaged measurements.

Tests used:
[1] = system: Saccharomyces cerevisiae BY4741 SeMeCo community; assay: mean cell size (pixel area) (pixels); higher = larger cells; details: 10 µM; 24 h; SM minimal medium
How it was run: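 For 24 h, 70 µl of yeast culture diluted to OD600 = 0.3 from an overnight preculture at OD600 = 1.0 was kept in SM medium in 384-well plates acoustically predosed with drug, final 10 µM. The strain was Saccharomyces cerevisiae BY4741 forming a fluorescent community of four plasmids, each complementing one auxotrophy and carrying a fluorescent marker. Automated confocal microscopy of paraformaldehyde-fixed cells, analysed in Harmony, provided mean cell pixel area per well, which was averaged over 3 replicates. Same SeMeCo high-content imaging drug screen: Selleck FDA-approved drugs at 10 µM, 24 h in SM medium, 384-well plates, 3 replicates.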

[2] = system: Saccharomyces cerevisiae BY4741 SeMeCo community; assay: z-score of prototroph abundance vs DMSO median; higher = larger share of this subpopulation than in DMSO controls; details: 10 µM; 24 h; SM minimal medium; subpopulation (auxotrophy): Prototroph
How it was run: (§1)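 Scoring was based on each subpopulation's abundance, expressed as a z-score against the vehicle-well median. A Saccharomyces cerevisiae BY4741 community with four plasmids, each restoring one auxotrophy and encoding a distinct fluorescent protein, was pre-grown overnight to OD600 1.0, diluted to 0.3, and added at 70 µl to 384-well plates acoustically predosed with library drugs (10 µM final). It then grew 24 h in minimal SM medium before paraformaldehyde fixation and automated confocal microscopy, with single-auxotroph fluorescent strains setting thresholds and autofluorescence correction.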

[3] = system: Saccharomyces cerevisiae BY4741 SeMeCo community; assay: z-score of subpopulation abundance vs DMSO median, subpopulation auxotrophic for L; higher = larger share of this subpopulation than in DMSO controls; details: 10 µM; 24 h; SM minimal medium; subpopulation (auxotrophy): L
How it was run: as §1

[4] = system: Saccharomyces cerevisiae BY4741 SeMeCo community; assay: z-score of subpopulation abundance vs DMSO median, subpopulation auxotrophic for U; higher = larger share of this subpopulation than in DMSO controls; details: 10 µM; 24 h; SM minimal medium; subpopulation (auxotrophy): U
How it was run: as §1

[5] = system: Saccharomyces cerevisiae BY4741 SeMeCo community; assay: z-score of subpopulation abundance vs DMSO median, subpopulation auxotrophic for H; higher = larger share of this subpopulation than in DMSO controls; details: 10 µM; 24 h; SM minimal medium; subpopulation (auxotrophy): H
How it was run: as §1

[6] = system: Saccharomyces cerevisiae BY4741 SeMeCo community; assay: z-score of subpopulation abundance vs DMSO median, subpopulation auxotrophic for LU; higher = larger share of this subpopulation than in DMSO controls; details: 10 µM; 24 h; SM minimal medium; subpopulation (auxotrophy): LU
How it was run: as §1

[7] = system: Saccharomyces cerevisiae BY4741 SeMeCo community; assay: z-score of subpopulation abundance vs DMSO median, subpopulation auxotrophic for LM; higher = larger share of this subpopulation than in DMSO controls; details: 10 µM; 24 h; SM minimal medium; subpopulation (auxotrophy): LM
How it was run: as §1

[8] = system: Saccharomyces cerevisiae BY4741 SeMeCo community; assay: z-score of subpopulation abundance vs DMSO median, subpopulation auxotrophic for HU; higher = larger share of this subpopulation than in DMSO controls; details: 10 µM; 24 h; SM minimal medium; subpopulation (auxotrophy): HU
How it was run: as §1

[9] = system: Saccharomyces cerevisiae BY4741 SeMeCo community; assay: z-score of subpopulation abundance vs DMSO median, subpopulation auxotrophic for HL; higher = larger share of this subpopulation than in DMSO controls; details: 10 µM; 24 h; SM minimal medium; subpopulation (auxotrophy): HL
How it was run: as §1

[10] = system: Saccharomyces cerevisiae BY4741 SeMeCo community; assay: z-score of subpopulation abundance vs DMSO median, subpopulation auxotrophic for HLM; higher = larger share of this subpopulation than in DMSO controls; details: 10 µM; 24 h; SM minimal medium; subpopulation (auxotrophy): HLM
How it was run: as §1

[11] = system: Saccharomyces cerevisiae BY4741 SeMeCo community; assay: z-score of subpopulation abundance vs DMSO median, subpopulation auxotrophic for HUM; higher = larger share of this subpopulation than in DMSO controls; details: 10 µM; 24 h; SM minimal medium; subpopulation (auxotrophy): HUM
How it was run: as §1

[12] = system: Saccharomyces cerevisiae BY4741 SeMeCo community; assay: z-score of subpopulation abundance vs DMSO median, subpopulation auxotrophic for LUM; higher = larger share of this subpopulation than in DMSO controls; details: 10 µM; 24 h; SM minimal medium; subpopulation (auxotrophy): LUM
How it was run: as §1

[13] = system: Saccharomyces cerevisiae BY4741 SeMeCo community; assay: z-score of subpopulation abundance vs DMSO median, subpopulation auxotrophic for UM; higher = larger share of this subpopulation than in DMSO controls; details: 10 µM; 24 h; SM minimal medium; subpopulation (auxotrophy): UM
How it was run: as §1

[14] = system: Saccharomyces cerevisiae BY4741 SeMeCo community; assay: z-score of subpopulation abundance vs DMSO median, subpopulation auxotrophic for HLUM; higher = larger share of this subpopulation than in DMSO controls; details: 10 µM; 24 h; SM minimal medium; subpopulation (auxotrophy): HLUM
How it was run: as §1

[15] = system: Saccharomyces cerevisiae BY4741 SeMeCo community; assay: z-score of subpopulation abundance vs DMSO median, subpopulation auxotrophic for HM; higher = larger share of this subpopulation than in DMSO controls; details: 10 µM; 24 h; SM minimal medium; subpopulation (auxotrophy): HM
How it was run: as §1

CN(C)[C@@H]1C(O)=C(C(N)=O)C(=O)[C@@]2(O)C(O)=C3C(=O)c4c(O)cccc4[C@@](C)(O)[C@H]3C[C@@H]12 [Tetracycline HCl]
mean cell size [1]: 12.3 ± 0.19

CC(C)(C)[C@H]1CC[C@H](CC2=C(O)C(=O)c3ccccc3C2=O)CC1 [Buparvaquone]
mean cell size [1]: 12.1 ± 0.18

CN(C)c1ccc(O)c2c1C[C@H]1C[C@H]3[C@H](N(C)C)C(O)=C(C(N)=O)C(=O)[C@@]3(O)C(O)=C1C2=O [Minocycline HCl]
mean cell size [1]: 12.2 ± 0.13

O=C1C(O)=C([C@H]2CC[C@H](c3ccc(Cl)cc3)CC2)C(=O)c2ccccc21 [Atovaquone]
mean cell size [1]: 12.39 ± 0.12

CNS(=O)(=O)Cc1ccc2[nH]cc(CCN(C)C)c2c1 [Sumatriptan Succinate]
mean cell size [1]: 12.34 ± 0.1

Cc1c(C)c2c(c(C)c1O)CC[C@@](C)(CCC[C@H](C)CCC[C@H](C)CCCC(C)C)O2 [Vitamin E]
mean cell size [1]: 12.2 ± 0.22

NS(=O)(=O)c1cc(C(=O)O)c(NCc2ccco2)cc1Cl [Furosemide]
mean cell size [1]: 12.5 ± 0.21

CN(C)[C@@H]1C(O)=C(C(N)=O)C(=O)[C@@]2(O)C(O)=C3C(=O)c4c(O)cccc4[C@@](C)(O)[C@H]3[C@H](O)[C@@H]12 [Oxytetracycline (Terramycin)]
mean cell size [1]: 12.87 ± 0.067

COc1ccc2c(c1)C(=O)N(CCc1ccc(S(=O)(=O)NC(=O)NC3CCCCC3)cc1)C(=O)C2(C)C [Gliquidone]
mean cell size [1]: 12.5 ± 0.12

CCCCCCCCCC(=O)N[C@H]1[C@H](Oc2c3cc4cc2Oc2ccc(cc2Cl)[C@@H](O[C@@H]2O[C@H](CO)[C@@H](O)[C@H](O)[C@H]2NC(C)=O)[C@@H]2NC(=O)[C@H](NC(=O)[C@@H]4NC(=O)[C@H]4NC(=O)[C@@H](Cc5ccc(c(Cl)c5)O3)NC(=O)[C@H](N)c3ccc(O)c(c3)Oc3cc(O)cc4c3)c3ccc(O)c(c3)-c3c(OC4O[C@H](CO)[C@@H](O)[C@H](O)[C@@H]4O)cc(O)cc3[C@@H](C(=O)O)NC2=O)O[C@H](CO)[C@@H](O)[C@@H]1O (stereo partly specified) [Teicoplanin]
mean cell size [1]: 11.8 ± 0.16

NC12CC3CC(CC(C3)C1)C2 [Amantadine]
mean cell size [1]: 12 ± 0.17 | z-score of prototroph abundance [2]: 0 | z-score of subpopulation abundance [3]: 0.99 | z-score of subpopulation abundance [4]: -0.38 | z-score of subpopulation abundance [5]: 0.12 | z-score of subpopulation abundance [6]: 0.79 | z-score of subpopulation abundance [7]: 0.28 | z-score of subpopulation abundance [8]: -0.15 | z-score of subpopulation abundance [9]: -0.09 | z-score of subpopulation abundance [10]: -0.36 | z-score of subpopulation abundance [11]: 0.47 | z-score of subpopulation abundance [12]: -0.04

CC(=O)NS(=O)(=O)c1ccc(N)cc1 [Sulfacetamide Sodium]
mean cell size [1]: 12.4 ± 0.26 | z-score of prototroph abundance [2]: -0.69 | z-score of subpopulation abundance [4]: 0.86 | z-score of subpopulation abundance [6]: 0.61 | z-score of subpopulation abundance [7]: -0.08 | z-score of subpopulation abundance [8]: -0.34 | z-score of subpopulation abundance [13]: 0.35 | z-score of subpopulation abundance [9]: 0.22 | z-score of subpopulation abundance [10]: -0.1 | z-score of subpopulation abundance [11]: 0.62 | z-score of subpopulation abundance [12]: 0.63 | z-score of subpopulation abundance [14]: 0.37

O=c1[nH]cnc2c1ncn2[C@H]1CC[C@@H](CO)O1 [Didanosine]
mean cell size [1]: 12.4 ± 0.19

CC[C@H]1OC(=O)C[C@@H](O)[C@H](C)[C@@H](O[C@@H]2O[C@H](C)[C@@H](O[C@H]3C[C@@](C)(O)[C@@H](O)[C@H](C)O3)[C@H](N(C)C)[C@H]2O)[C@@H](CC=O)C[C@@H](C)C(=O)/C=C/C(C)=C/[C@@H]1CO[C@@H]1O[C@H](C)[C@@H](O)[C@@H](OC)[C@H]1OC [Tylosin tartrate]
mean cell size [1]: 12.45 ± 0.055

CC1(C)S[C@@H]2[C@H](NC(=O)[C@H](N)c3ccc(O)cc3)C(=O)N2[C@H]1C(=O)O [Amoxicillin trihydrate]
mean cell size [1]: 12.19 ± 0.082 | z-score of prototroph abundance [2]: -0.1 | z-score of subpopulation abundance [4]: 0.03 | z-score of subpopulation abundance [5]: -0.05 | z-score of subpopulation abundance [6]: 0.61 | z-score of subpopulation abundance [7]: 0.15 | z-score of subpopulation abundance [8]: 0.31 | z-score of subpopulation abundance [13]: 0.19 | z-score of subpopulation abundance [9]: -0.69 | z-score of subpopulation abundance [11]: -0.08 | z-score of subpopulation abundance [12]: 0.38 | z-score of subpopulation abundance [14]: -0.21

COc1cccc2c1C(=O)c1c(O)c3c(c(O)c1C2=O)CC(O)(C(=O)CO)CC3OC1CC(N)C(O)C(C)O1 (stereo unspecified) [Doxorubicin (Adriamycin) HCl]
z-score of prototroph abundance [2]: -3.54 | z-score of subpopulation abundance [3]: 0.99 | z-score of subpopulation abundance [4]: 4.2 | z-score of subpopulation abundance [5]: 4.08 | z-score of subpopulation abundance [6]: 8.06 | z-score of subpopulation abundance [7]: -0.36 | z-score of subpopulation abundance [15]: -2.19 | z-score of subpopulation abundance [13]: 0.38 | z-score of subpopulation abundance [9]: 2.67 | z-score of subpopulation abundance [10]: 2.16 | z-score of subpopulation abundance [11]: 2.39 | z-score of subpopulation abundance [12]: 4.19 | z-score of subpopulation abundance [14]: 12.9

C[C@H]1c2cccc(O)c2C(=O)C2=C(O)[C@]3(O)C(=O)C(C(N)=O)=C(O)[C@@H](N(C)C)[C@@H]3[C@@H](O)[C@@H]21 [Doxycycline monohydrate]
mean cell size [1]: 12.2 ± 0.19

C=C1c2cccc(O)c2C(=O)C2=C(O)[C@]3(O)C(=O)C(C(N)=O)=C(O)[C@@H](N(C)C)[C@@H]3[C@@H](O)[C@H]12 [Methacycline HCl]
mean cell size [1]: 12.2 ± 0.23

O=c1c(-c2ccc(O)cc2)coc2c([C@@H]3O[C@H](CO)[C@@H](O)[C@H](O)[C@H]3O)c(O)ccc12 [Puerarin]
mean cell size [1]: 12.55 ± 0.11 | z-score of prototroph abundance [2]: -0.2 | z-score of subpopulation abundance [3]: -0.61 | z-score of subpopulation abundance [4]: 0.36 | z-score of subpopulation abundance [5]: 0.2 | z-score of subpopulation abundance [15]: 1.09 | z-score of subpopulation abundance [8]: 0.41 | z-score of subpopulation abundance [13]: 0.39 | z-score of subpopulation abundance [9]: 0.23 | z-score of subpopulation abundance [10]: 1.18 | z-score of subpopulation abundance [11]: -0.25 | z-score of subpopulation abundance [14]: -0.33

C=C1CC[C@@H]2[C@](C)(CO)[C@H](O)CC[C@@]2(C)[C@H]1C/C=C1\C=COC1=O [Dehydroandrographolide]
mean cell size [1]: 12.37 ± 0.086
